Screening results as filed in PubChem BioAssay.
SRC1 TRFRET art – counter-screen for PPARgamma SRC-1 recruitment agonists: TR-FRET artefact. TR-FRET detection artefact counter-screen, emission ratio; stronger effect = higher value. TR-FRET ratio at 8 µM. 99,000 compounds, 0.34% hits; in the data active means TR-FRET ratio above about 2300
SRC3 TRFRET art – counter-screen for PPARgamma SRC-3 recruitment agonists: TR-FRET artefact | PPARgamma/SRC-3 format; stronger effect = higher value | TR-FRET ratio at 8 µM | 99,000 compounds, 0.39% hits
PPARg SRC-3 ag – agonists of human PPARgamma SRC-3 coactivator recruitment. 200,000 compounds, 0.26% hits. P37231. biochemical PPARgamma/SRC-3 coactivator recruitment assay. activation, % at 8 µM; in the data active means activation above about 23%;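 further: 0% = DMSO and 100% = reference agonist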
Target sequence (P37231 whole entry, looked up): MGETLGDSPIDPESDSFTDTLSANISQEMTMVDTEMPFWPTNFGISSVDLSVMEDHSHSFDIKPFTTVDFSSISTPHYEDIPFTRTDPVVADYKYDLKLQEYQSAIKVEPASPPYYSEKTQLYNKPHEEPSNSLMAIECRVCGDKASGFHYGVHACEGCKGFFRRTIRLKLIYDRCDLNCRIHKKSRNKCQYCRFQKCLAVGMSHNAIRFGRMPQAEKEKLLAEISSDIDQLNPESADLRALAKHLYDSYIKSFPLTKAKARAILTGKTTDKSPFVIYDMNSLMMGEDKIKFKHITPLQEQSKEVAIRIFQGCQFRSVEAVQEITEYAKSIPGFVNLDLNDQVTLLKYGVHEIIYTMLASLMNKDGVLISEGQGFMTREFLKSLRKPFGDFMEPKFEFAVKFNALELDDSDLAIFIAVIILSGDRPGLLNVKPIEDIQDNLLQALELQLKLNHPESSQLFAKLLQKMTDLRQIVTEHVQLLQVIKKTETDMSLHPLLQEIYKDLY
PPARg SRC1 recr – PPARgamma-driven SRC-1 recruitment agonism; PPARgamma-SRC-1 coactivator recruitment biochemical assay; P37231; 200,000 compounds, 0.41% hits; AID 631; activation, % at 8 µM; in the data active means activation above about 19%;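 further: 0% = DMSO and 100% = reference agonist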
PPARg SRC-2 ag – PPARgamma-driven SRC-2 recruitment agonism; 200,000 compounds, 0.34% hits; P37231; PPARgamma LBD-SRC-2 recruitment, biochemical; activation, % at 8 µM; in the data active means activation above about 22%;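 further: 0% = vehicle and 100% = reference agonist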
SRC2 TRFRET art – TR-FRET artefact, counter-screen to PPARgamma/SRC-2 agonist assay | stronger effect = higher value | TR-FRET ratio at 8 µM | 200,000 compounds, 0.4% hits | AID 1049
An asterisk follows results filed as active; nt = no result given; + = active, no number. A selection: hits, their analogues and other compounds. The true share with any hit is near 0.9%. Unless noted, no stated cut-off is given here; in the data, active means TR-FRET ratio above about 2000; inactive means the rest.

SMILES	SRC1 TRFRET art	SRC3 TRFRET art	PPARg SRC-3 ag	PPARg SRC1 recr	PPARg SRC-2 ag	SRC2 TRFRET art
O=C(CSc1ccc2nnc(-c3ccccn3)n2n1)NCc1ccc2c(c1)OCO2	nt	nt	-2	-5	28*	1984*
O=C(CSc1c2c(nc3ccc(Cl)cc13)CCCC2)NCCCN1CCOCC1	2131	2256*	14	19	20	1820
COC(=O)c1cccc(NC(=O)/C=C/c2cccc([N+](=O)[O-])c2)c1	nt	nt	-4	-4	0	1465
Cc1nc(N2CCCCC2C)c2c(C)c(C(=O)Nc3cccc(C(F)(F)F)c3)sc2n1 (configuration not stated)	2035	1608	4	13	8	1633
CCOC(=O)C1CN(S(C)(=O)=O)c2cc(CC(=O)OC)ccc2O1 (configuration not stated)	1922	1650	1	7	-1	1411
CCOc1ccc2cc(C#N)c(SCC(=O)NC(C)CC)nc2c1 (configuration not stated)	nt	nt	0	32*	16	1580
O=C(Nc1cccnc1)c1cc(-c2ccc3c(c2)OCO3)on1	nt	nt	19	12	20	1992*
O=C(COC(=O)c1sc2ccccc2c1Cl)NC1CCCCC1	1999	1619	5	6	115*	4050*
CC1=NN(C(=O)Cn2ccc([N+](=O)[O-])n2)C(O)(C(F)(F)F)C1 (configuration not stated)	1973	1855	4	5	23*	1853
COC(=O)CSc1nnc2n1C(C)(C)Cc1ccccc1-2	nt	nt	-10	11	3	1643
CC(=O)N1CC2([N+](=O)[O-])CN(C(C)=O)CC([N+](=O)[O-])(C1)C2(C)C	1642	1503	-3	0	-4	1376
CC1(C)CNC(=O)CC(C)(C)N1	2204	1785	2	6	5	1630
S=c1[nH]nc(C2CCCCC2)o1	1772	1279	0	5	12	1529
Cc1ccc2[nH]c(O)c(N=NC(=O)CCc3ccccc3)c2c1Br	1525	1527	-1	0	-6	1435
Cc1ccc(S(=O)(=O)N2CCCCC2)cc1NC(=O)COC(=O)c1ccccc1F	1665	1489	-1	-7	-5	1550
COc1ccc(OCC(=O)Nc2cccc(NC(=O)COc3ccc(OC)cc3)n2)cc1	nt	nt	10	9	15	1570
S=C(c1cn(CCOc2cccc3ccccc23)c2ccccc12)N1CCCC1	3691*	3153*	19	15	19	3070*
Cc1ccc(NC(=O)c2sc3ccccc3c2Cl)nc1	nt	nt	12	36*	4	1782
COC(=O)c1c(NC(=O)Cc2ccccc2)sc(C)c1C	nt	nt	-8	-4	-1	1586
Cc1ccc(-c2[nH]c3ccccc3c2SCCNC(=O)c2ccc(S(=O)(=O)N3CCOCC3)cc2)cc1	3343*	2709*	10	6	8	2560*
Cc1nn(Cc2c(F)cccc2Cl)c(C)c1[N+](=O)[O-]	1688	1841	0	21*	0	1578
Cc1ccc(NC(=O)CCC(=O)NNC(=O)NC2CCCCC2)c(C)c1	1684	1610	3	6	2	1645
CN(C)c1cc[n+](CC(=O)c2ccc(-c3ccccc3)cc2)cc1	1803	1509	3	1	8	1411
CCOc1ccc(/C=N/O)cc1	nt	nt	2	-3	-3	1443
Cc1c(NS(=O)(=O)c2ccc3c(c2)OCCO3)cccc1-c1nc2cccnc2s1	nt	nt	3	10	-3	1991*
SMILES	SRC1 TRFRET art	SRC3 TRFRET art	PPARg SRC-3 ag	PPARg SRC1 recr	PPARg SRC-2 ag	SRC2 TRFRET art
CN(C)C(=O)COC(=O)c1ccccc1Sc1ccccc1C#N	1957	1480	4	13	12	1720
CC(C)C(=O)NC(=S)Nc1ccc(S(=O)(=O)Nc2nccs2)cc1	2318*	1730	4	4	9	1735
COc1ccccc1C(=O)Nc1nnc(-c2ccco2)s1	nt	nt	6	7	9	1757
Cc1cccc(NC(=O)CSc2ncnc3c2oc2ccccc23)c1	nt	nt	14	11	19	1711
O=C(COC(=O)c1sc2ccccc2c1Cl)Nc1ncc(Cl)cc1Cl	2015	1668	-3	7	34*	2187*
NS(=O)(=O)c1ccc(CCNC(=O)CCCOc2ccccc2)cc1	2028	1406	4	4	5	1726
CSc1nc(C(=O)N2CCCC(C(=O)c3ccc(Cl)cc3)C2)cs1 (configuration not stated)	1639	1474	0	-10	-8	1490
COc1ccc(CN2C(=O)c3ccccc3C2C(=O)NC2CCCCCC2)c(OC)c1 (configuration not stated)	1621	1699	2	6	3	1598
COc1cc(/C=N/Nc2nc3ccccc3[nH]2)ccc1O	2030	1195	14	7	9	1560
CCOC(=O)CSC(=S)NC(=O)c1ccc(OC)cc1	2487*	2008	12	8	15	1985*
CC(=O)c1ccc(NC(=O)COC(=O)c2ccccc2Sc2ccccc2C#N)cc1	1874	2465*	0	-3	0	1691
CCOC(=O)c1ccc(NC(=O)CCc2nc(-c3ccc(C)cc3)no2)cc1	nt	nt	8	-2	35*	2077*
Cn1cc(Cl)c(-c2n[nH]c(=S)n2-c2ccc(F)cc2)n1	2344*	1845	10	17	21	1896
Cc1ccc(S(=O)(=O)N(CC(=O)N/N=C/c2ccccc2C(=O)O)c2cc(Cl)cc(Cl)c2)cc1	1732	1534	-5	-1	-5	1533
CC(C)(O)C#Cc1ccc(CN2CCN(C3CCCC3)C(CCO)C2)cc1 (configuration not stated)	1593	1439	3	-5	-1	1396
COc1cc(-c2nc3ccccn3c2/N=C/c2cc(OC)c(OC)c(OC)c2)ccc1O	nt	nt	19	23*	26*	1665
Nc1nc(C2CCCN2S(=O)(=O)c2ccc(Cl)cc2)cs1 (configuration not stated)	nt	nt	5	21*	7	1686
O=S1(=O)CC2N=C(N(Cc3ccc(F)cc3Cl)c3ccccc3F)SC2C1 (configuration not stated)	1784	1453	-6	3	25*	1811
Cc1ccc(C(=O)OCC(=O)c2ccc[nH]2)s1	1844	1557	2	-6	-1	1546
COC(=O)Sc1nnc(-c2ccc(Br)cc2)o1	nt	nt	63*	45*	54*	2802*
CC(C)N(C(=O)CSc1nn2c(=O)c(C(C)(C)C)nnc2s1)c1ccccc1	nt	nt	0	0	-6	1419
CCOC(=O)c1ccc(NC(=O)CCc2nc(-c3ccc(Cl)cc3)no2)cc1	nt	nt	-12	2	1	1790
Cc1ccc2nc3sc(C(=O)NCc4ccco4)c(N)c3cc2c1	nt	nt	18	10	15	1592
CCc1cc2cc3c(cc2nc1SCC(=O)Nc1cc(C)on1)OCO3	nt	nt	3	36*	5	1540
